# About 79,000 compounds went through this panel and 15% of them were active in at least one assay; those are over-represented in the sample as a whole. Unmarked numbers belong to inactive results. Activity calls are given as the source filed them. Rule as the data show it: active = growth inhibition above about 70%; inactive = the rest.
# How the values were obtained:
# [1] = NCI Yeast Anticancer Drug Screen. Data for the mec2-1 strain (AID 157); conditions: S. cerevisiae mec2-1 strain, hits give high values
# In short: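 Compounds were applied to mec2-1 yeast cells. Their growth was then compared with that of vehicle-treated cultures to give growth inhibition.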
# [2] = NCI Yeast Anticancer Drug Screen. Data for the rad14 strain (AID 159);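 also: 0% = growth of vehicle-treated control cultures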; conditions: S. cerevisiae rad14 strain growth inhibition, hits give high values
# In short: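 Yeast cells carrying a defined DNA-repair defect were exposed to compounds, and growth inhibition was calculated relative to vehicle-treated control cultures.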
# [3] = NCI Yeast Anticancer Drug Screen. Data for the sgs1 mgt1 strain (AID 161);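 also: 0% = growth of cultures given vehicle only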; conditions: S. cerevisiae sgs1 mgt1 strain, hits give high values
# In short: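 Percent growth inhibition was derived by comparing compound-exposed mutant yeast with vehicle-exposed cultures. The strain carries alterations in DNA damage repair.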
# [4] = NCI Yeast Anticancer Drug Screen. Data for the cln2 rad14 strain (AID 165);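 also: 0% = growth equal to vehicle treated cultures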; conditions: S. cerevisiae cln2 rad14 strain, hits give high values
# In short: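 Strain: cln2 rad14 yeast, altered in cell cycle control and DNA damage repair. Read-out: growth inhibition vs vehicle.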
# [5] = NCI Yeast Anticancer Drug Screen. Data for the bub3 strain (AID 167); conditions: S. cerevisiae bub3 mutant strain, hits give high values
# In short: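 Compounds were applied to a genetically altered yeast strain carrying a cell-cycle control defect. Growth inhibition was scored against vehicle-treated controls.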
# [6] = NCI Yeast Anticancer Drug Screen. Data for the wt2 strain (AID 169);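 also: 0% = growth of vehicle-treated yeast cultures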; conditions: S. cerevisiae wt2 strain growth inhibition, hits give high values
# In short: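 Growth of compound-treated yeast is measured and expressed as inhibition relative to vehicle-only controls.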
# [7] = NCI Yeast Anticancer Drug Screen. Data for the mlh1 strain (AID 171);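 also: 0% = growth of vehicle-treated control cultures of the same strain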; conditions: S. cerevisiae mlh1 strain growth inhibition, hits give high values
# In short: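 Test agents were incubated with yeast bearing a defined DNA damage repair or cell cycle control alteration; values are growth inhibition normalised to vehicle-treated cultures.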
# [8] = NCI Yeast Anticancer Drug Screen. Data for the sgs1 strain (AID 173);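 also: 0% = growth of vehicle-only control cultures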; conditions: S. cerevisiae sgs1 mutant, hits give high values
# In short: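 Strain with an altered DNA repair or cell cycle pathway exposed to compound. Growth then measured. Value = inhibition versus vehicle control.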
# [9] = NCI Yeast Anticancer Drug Screen. Data for the mlh1 rad18 strain (AID 175); conditions: S. cerevisiae mlh1 rad18 strain growth inhibition, hits give high values
# In short: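 A repair-deficient yeast strain is exposed to test compound, and growth is scored relative to vehicle-treated controls.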
# [10] = NCI Yeast Anticancer Drug Screen. Data for the rad18 strain (AID 177); conditions: S. cerevisiae rad18 mutant growth inhibition, hits give high values
# In short: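 DNA-repair-defective yeast; compound treatment; growth inhibition scored against vehicle.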
# [11] = NCI Yeast Anticancer Drug Screen. Data for the rad52 strain (AID 147);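 also: 0% = growth of vehicle-treated control cultures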; conditions: S. cerevisiae rad52 mutant growth inhibition, hits give high values
# In short: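 Growth of repair-deficient yeast cells was compared between compound-treated and vehicle-treated cultures to give percent inhibition.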
# [12] = NCI Yeast Anticancer Drug Screen. Data for the wt1 strain (AID 149);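 also: 0% = growth of vehicle-treated wt1 cultures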; conditions: S. cerevisiae wt1 strain (SPY 50644) growth inhibition, hits give high values
# In short: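 Yeast wt1 strain exposed to compounds; growth inhibition measured relative to vehicle-treated controls.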
# [13] = NCI Yeast Anticancer Drug Screen. Data for the rad50EPP+ strain (AID 151);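 also: 0% = growth of vehicle-treated control cultures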; conditions: S. cerevisiae rad50 mutant strain, hits give high values
# In short: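 Measured: growth inhibition of rad50EPP+ yeast. Reference: vehicle-treated controls. Screen uses strains with defined genetic alterations in DNA damage repair or cell cycle control.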
# [14] = NCI Yeast Anticancer Drug Screen. Data for the mgt1 strain (AID 153); conditions: S. cerevisiae mgt1 mutant growth inhibition, hits give high values
# In short: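 Compounds were applied to mgt1 mutant yeast, and growth was then compared against vehicle-treated control cultures to give percent inhibition.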
# [15] = NCI Yeast Anticancer Drug Screen. Data for the rad50 strain (AID 155);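 also: 0% = growth of vehicle-only cultures of the same strain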; conditions: S. cerevisiae rad50 strain growth inhibition, hits give high values
# In short: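 Yeast carrying a defined DNA repair defect were exposed to test compounds, and growth was compared with vehicle-treated controls to give percent inhibition.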
# [16] = at 5.0 µM (retest, dose inferred, filed as 0.5)
# [17] = at 50.0 µM (retest, dose inferred, filed as 5.0)
structure (smiles),measurement,setting,value
C/C(=N\NC(=S)N1CCCCC1)c1cccc(C)n1,growth inhibition,[1]; [16],86% (active)
same,growth inhibition,[1]; at 11.0 µM,96% (active)
same,growth inhibition,[1]; at 33.0 µM,99% (active)
same,growth inhibition,[1]; [17],100% (active)
same,growth inhibition,[1]; at 50.0 µM,92.2% (active)
same,growth inhibition,[1]; at 100.0 µM,99% (active)
same,growth inhibition,[2]; at 1.2 µM,45%
same,growth inhibition,[2]; at 3.7 µM,97% (active)
same,growth inhibition,[2]; at 11.0 µM,99% (active)
same,growth inhibition,[2]; at 33.0 µM,100% (active)
same,growth inhibition,[2]; at 100.0 µM,99% (active)
same,growth inhibition,[3]; [16],81% (active)
same,growth inhibition,[3]; [17],99% (active)
same,growth inhibition,[3]; at 50.0 µM,85.8% (active)
same,growth inhibition,[4]; [16],93% (active)
same,growth inhibition,[4]; [17],99% (active)
same,growth inhibition,[4]; at 50.0 µM,90.7% (active)
same,growth inhibition,[5]; at 1.2 µM,21%
same,growth inhibition,[5]; at 3.7 µM,87% (active)
same,growth inhibition,[5]; [16],93% (active)
same,growth inhibition,[5]; at 11.0 µM,99% (active)
same,growth inhibition,[5]; at 33.0 µM,99% (active)
same,growth inhibition,[5]; [17],99% (active)
same,growth inhibition,[5]; at 50.0 µM,89.2% (active)
same,growth inhibition,[5]; at 100.0 µM,99% (active)
same,growth inhibition,[6]; at 1.2 µM,-10%
same,growth inhibition,[6]; at 3.7 µM,94% (active)
same,growth inhibition,[6]; at 11.0 µM,97% (active)
same,growth inhibition,[6]; at 33.0 µM,98% (active)
same,growth inhibition,[6]; at 100.0 µM,99% (active)
same,growth inhibition,[7]; at 1.2 µM,1%
same,growth inhibition,[7]; at 3.7 µM,92% (active)
same,growth inhibition,[7]; at 11.0 µM,96% (active)
same,growth inhibition,[7]; at 33.0 µM,96% (active)
same,growth inhibition,[7]; at 100.0 µM,96% (active)
same,growth inhibition,[8]; at 1.2 µM,9%
same,growth inhibition,[8]; at 3.7 µM,91% (active)
same,growth inhibition,[8]; at 11.0 µM,98% (active)
same,growth inhibition,[8]; at 33.0 µM,98% (active)
same,growth inhibition,[8]; at 100.0 µM,98% (active)
same,growth inhibition,[9]; [16],81% (active)
same,growth inhibition,[9]; [17],99% (active)
same,growth inhibition,[9]; at 50.0 µM,86.2% (active)
same,growth inhibition,[10]; at 1.2 µM,7%
same,growth inhibition,[10]; at 3.7 µM,90% (active)
same,growth inhibition,[10]; at 11.0 µM,98% (active)
same,growth inhibition,[10]; at 33.0 µM,98% (active)
same,growth inhibition,[10]; at 100.0 µM,97% (active)
COc1cccc2nc3ccccc3nc12,growth inhibition,[11]; at 1.2 µM,1%
same,growth inhibition,[11]; at 3.7 µM,7%
same,growth inhibition,[11]; at 11.0 µM,34%
same,growth inhibition,[11]; at 33.0 µM,90% (active)
same,growth inhibition,[11]; at 100.0 µM,97% (active)
same,growth inhibition,[12]; at 1.2 µM,-2%
same,growth inhibition,[12]; at 3.7 µM,-2%
same,growth inhibition,[12]; at 11.0 µM,3%
same,growth inhibition,[12]; at 33.0 µM,45%
same,growth inhibition,[12]; at 100.0 µM,91% (active)
same,growth inhibition,[13]; at 1.2 µM,1%
same,growth inhibition,[13]; at 3.7 µM,8%
same,growth inhibition,[13]; at 11.0 µM,34%
same,growth inhibition,[13]; at 33.0 µM,79% (active)
same,growth inhibition,[13]; at 100.0 µM,94% (active)
same,growth inhibition,[14]; at 1.2 µM,1%
same,growth inhibition,[14]; at 3.7 µM,1%
same,growth inhibition,[14]; at 11.0 µM,6%
same,growth inhibition,[14]; at 33.0 µM,75% (active)
same,growth inhibition,[14]; at 100.0 µM,95% (active)
same,growth inhibition,[15]; at 1.2 µM,2%
same,growth inhibition,[15]; at 3.7 µM,15%
same,growth inhibition,[15]; [16],-22%
same,growth inhibition,[15]; at 11.0 µM,45%
same,growth inhibition,[15]; at 33.0 µM,91% (active)
same,growth inhibition,[15]; [17],65%
same,growth inhibition,[15]; at 50.0 µM,83.6% (active)
same,growth inhibition,[15]; at 100.0 µM,97% (active)
same,growth inhibition,[1]; at 1.2 µM,-2%
same,growth inhibition,[1]; at 3.7 µM,2%
same,growth inhibition,[1]; [16],-5%
same,growth inhibition,[1]; at 11.0 µM,4%
same,growth inhibition,[1]; at 33.0 µM,35%
same,growth inhibition,[1]; [17],17%
same,growth inhibition,[1]; at 50.0 µM,31.3%
same,growth inhibition,[1]; at 100.0 µM,89% (active)
same,growth inhibition,[2]; at 1.2 µM,-2%
same,growth inhibition,[2]; at 3.7 µM,0%
same,growth inhibition,[2]; at 11.0 µM,2%
same,growth inhibition,[2]; at 33.0 µM,30%
same,growth inhibition,[2]; at 100.0 µM,82% (active)
same,growth inhibition,[3]; [16],-19%
same,growth inhibition,[3]; [17],5%
same,growth inhibition,[3]; at 50.0 µM,4.55%
same,growth inhibition,[4]; [16],-14%
same,growth inhibition,[4]; [17],18%
same,growth inhibition,[4]; at 50.0 µM,9.4%
same,growth inhibition,[5]; at 1.2 µM,1%
same,growth inhibition,[5]; at 3.7 µM,-11%
same,growth inhibition,[5]; [16],-25%
same,growth inhibition,[5]; at 11.0 µM,2%
same,growth inhibition,[5]; at 33.0 µM,56%
same,growth inhibition,[5]; [17],19%
same,growth inhibition,[5]; at 50.0 µM,24.9%
same,growth inhibition,[5]; at 100.0 µM,94% (active)
same,growth inhibition,[7]; at 1.2 µM,0%
same,growth inhibition,[7]; at 3.7 µM,3%
same,growth inhibition,[7]; at 11.0 µM,-2%
same,growth inhibition,[7]; at 33.0 µM,51%
same,growth inhibition,[7]; at 100.0 µM,97% (active)
same,growth inhibition,[8]; at 1.2 µM,-6%
same,growth inhibition,[8]; at 3.7 µM,-8%
same,growth inhibition,[8]; at 11.0 µM,0%
same,growth inhibition,[8]; at 33.0 µM,38%
same,growth inhibition,[8]; at 100.0 µM,88% (active)
same,growth inhibition,[9]; [16],-3%
same,growth inhibition,[9]; [17],36%
same,growth inhibition,[9]; at 50.0 µM,43.1%
same,growth inhibition,[10]; at 1.2 µM,-3%
same,growth inhibition,[10]; at 3.7 µM,-2%
same,growth inhibition,[10]; at 11.0 µM,16%
same,growth inhibition,[10]; at 33.0 µM,84% (active)
same,growth inhibition,[10]; at 100.0 µM,95% (active)
